# This is a sample that favours compounds with a hit; in the whole collection about 21% have one here.
# DRD3 antagonist – blocks the human D3 dopamine receptor. D3R cells, DiscoveRx beta-arrestin luminescence, antagonist mode; stronger effect = lower value. max response, negative = inhibition, %. 2.5% of 360,000 active. AID 652054; in the data active = max response below about -50%; inconclusive = no clear call, values can overlap the other calls; note: % is set by controls: 0 for no effect and ±100 for the full control effect
# Target sequence (P35462 whole entry, looked up): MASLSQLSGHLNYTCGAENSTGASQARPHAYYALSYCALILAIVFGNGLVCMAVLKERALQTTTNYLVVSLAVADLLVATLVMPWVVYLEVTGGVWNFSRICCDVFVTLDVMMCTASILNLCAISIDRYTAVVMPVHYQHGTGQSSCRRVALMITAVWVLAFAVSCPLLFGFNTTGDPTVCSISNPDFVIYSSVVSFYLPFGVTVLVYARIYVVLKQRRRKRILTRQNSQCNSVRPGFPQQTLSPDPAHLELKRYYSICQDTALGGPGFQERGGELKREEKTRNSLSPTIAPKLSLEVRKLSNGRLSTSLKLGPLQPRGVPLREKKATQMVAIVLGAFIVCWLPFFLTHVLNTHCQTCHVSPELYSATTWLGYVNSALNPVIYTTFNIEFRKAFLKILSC
#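 Cells expressing the human receptor were seeded at 1500 cells/well, incubated overnight at 37 degrees C in 5% CO2, then exposed to library compounds with dopamine controls for 90 minutes at 37 degrees C before luminescent detection.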
# DT40 TDP1 CPT – DT40-hTDP1 cell growth loss with CPT; chicken DT40 Tdp1-/-;hTDP1 cells + 20 nM CPT, ATP luminescence, 48 h; 12% of 420,000 active; Potency, µM (series often up to 46.2 µM), inactives show at the top dose activity change, negative = growth inhibition, usual class: inhibitors; note: potency is the fitted concentration of half-maximal effect; % is set by controls: 0 for no effect and ±100 for the full control effect; nearly all actives have a fitted effect of over 55% in size
#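 Cell growth measured by CellTiter-Glo luminescence after a minimum 48 h, 37 C compound exposure with 20 nM CPT in Tdp1-knockout DT40 cells stably expressing hTDP1, seeded 400/well; qHTS titration format.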
# IL-1B inflam inh – inhibitors of inflammasome signaling (IL-1 beta secretion) | THP-1 LPS/ATP IL-1B secretion, AlphaLISA, 16 h; stronger effect = lower value | activity change, % at 57.5 µM | 4.7% of 360,000 active; in the data active = activity change below about -50%; inconclusive = mostly about -30% to -49%; note: % is set by controls: 0 for no effect and ±100 for the full control effect
#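 Secreted IL-1B measured by AlphaLISA bead assay after 16 h compound exposure of THP-1 cells; compounds (final up to 57.5 uM) added 1 h before LPS (250 ng/mL) and ATP (1.25 mM) stimulation; lower signal means less secretion.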
# DT40 TDP1 no CPT – qHTS for Inhibitors of human tyrosyl-DNA phosphodiesterase 1 (TDP1): qHTS in cells in absence of CPT | DT40 Tdp1-/- hTDP1 cells, no CPT, ATP luminescence, 48 h | Potency, µM (doses to about 46.2 µM), inactives show top-dose activity change, negative = growth inhibition, most hits filed as inhibitors | 15% of 420,000 active; note: potency is the fitted concentration of half-maximal effect; % is set by controls: 0 for no effect and ±100 for the full control effect; nearly all actives have a fitted effect of over 55% in size
#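 Growth kinetics read by CellTiter-Glo luminescence after ≥48 hr at 37 °C. Cells: DT40 Tdp1-/- stably carrying human TDP1, 400 per well, compound exposure in the absence of CPT (DMSO vehicle).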
# D3 ag – activates the human D3 dopamine receptor; P35462; D3R DiscoveRx beta-arrestin cells, luminescence, 90 min; max activation, %; 0.58% of 410,000 active; in the data active = max activation above about 30%; note: 0% is about no effect
#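 Agonist-mode cell screen: cells plated at 1500/well and incubated overnight at 37 °C, then exposed to library compounds for 90 min at 37 °C. Detection reagent was added for 30–60 min at room temperature, and luminescence was read.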
# ClpP mod – qHTS Assay for Activators of ClpP; ATP-dependent Clp protease proteolytic subunit (Bacillus subtilis (strain 168)), P80244; purified B. subtilis ClpP, FRET peptide cleavage, 20 min; Potency, µM (top dose mostly 57.5 µM), inactives show top-dose activity change, negative = active; 1.9% of 340,000 active; active = well fitted falling curve with a large enough effect; inconclusive = small, poorly fitted or top-dose-only effect; inactive = no such curve, though single readings can be large or run the other way; note: potency is the fitted concentration of half-maximal effect; the source files actives as falling curves though it sought activators and does not explain the sign; nearly all actives have a fitted effect of over 65% in size
# Target sequence (P80244 whole entry, looked up): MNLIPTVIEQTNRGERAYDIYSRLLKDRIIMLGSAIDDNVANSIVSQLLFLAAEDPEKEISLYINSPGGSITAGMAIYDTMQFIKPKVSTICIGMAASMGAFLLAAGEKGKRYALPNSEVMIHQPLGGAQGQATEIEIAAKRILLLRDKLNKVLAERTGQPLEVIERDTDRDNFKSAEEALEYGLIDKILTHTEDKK
#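 FRET quenching reversal measured ClpP activation: 10 microg/mL B. subtilis ClpP at pH 8 with the FRET-FV decapeptide, read at 430 nm after 320 nm excitation. The 20-min minus 0-min signal was scaled between DMSO/no-enzyme wells and ADEP (5.8 microM final).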
# * hit, by the source's call; u = inconclusive; x = not tested or not shown. Unless noted, calls come from the whole dose curve; as a rule, active = well fitted inhibition curve with a large enough effect; inconclusive = small, poorly fitted or top-dose-only effect; inactive = flat fitted curve, though single readings scatter.
SMILES,DRD3 antagonist,DT40 TDP1 CPT,IL-1B inflam inh,DT40 TDP1 no CPT,D3 ag,ClpP mod
COc1cc(-c2noc(C)c2C(=O)NCCc2ccccc2)cc(OC)c1OC,15,u,3,u,0,-4%
CCOC(=O)c1ccc(Nc2cc(C)nc(-c3ccccc3)n2)cc1,10,4.6µM*,40,5.2µM*,1,-17%
Cc1c(C(=O)COC(C)(C)C)[nH]c2ccccc12,0,21µM*,-1,u,2,-3%
COc1ccc(NC(=O)c2cc3c([nH]c2=O)CC(c2ccccc2)CC3=O)cc1 (configuration not stated),x,16%,x,-4%,-1,0%
C/C(=C\C(=O)c1ccc(Br)cc1)NNC(=O)c1ccc(O)cc1,-11,13µM*,69,u,-1,-2%
O=C(Nc1ccc(F)cc1)c1ccc2c(=O)n3c(nc2c1)CCCCC3,2,u,-14,16µM*,4,1%
CC[C@@]1(C(=O)OC)N[C@H](CN(C)S(=O)(=O)c2ccc(C(C)(C)C)cc2)[C@@H]2C(=O)N(C)C(=O)[C@@H]21,29,-28%,10,u,41*,1%
CN(Cc1ccccc1)C(=O)CCSc1nc(-c2ccc3c(c2)OCO3)cc(C(F)(F)F)n1,-9,u,8,18µM*,-13,18µM*
COc1cc2c(NC3CCN(C)CC3)nc(N3CCCN(C)CC3)nc2cc1OCCCCCN,x,u,x,-17%,x,4%
Cc1cc(C)cc(NC(=O)c2ccc([N+](=O)[O-])o2)c1,u,7.3µM*,-96*,6.5µM*,0,x
C[C@H](O)[C@@H]1C(=O)N2CCc3ccc(-c4ccccc4)cc3[C@@H]2C[C@@H]1N(C)C(=O)c1ccco1,-24,u,9,15µM*,-7,2%
O=C(NCCc1ccccn1)c1cc(-c2cccc3ccccc23)nc2ccccc12,3,26µM*,-14,u,1,-27%
O=C(c1ccc(F)cc1)N1CCC(c2ccccc2)C1 (configuration not stated),-65*,1%,-6,-23%,-8,x
Cc1ccc(CNC(=O)Cn2ccn(-c3cc(C)cc(C)c3)c(=O)c2=O)cc1,x,-2%,x,-18%,0,4%
CCOc1ccc(-c2n[nH]c(C)c2Oc2ccc(OC)cc2)c(O)c1,-18,21µM*,-28,10µM*,-5,-5%
CC(=O)c1ccc(NC(=O)c2cnn(-c3cccc(F)c3)c2-n2cccc2)cc1,x,u,x,23µM*,3,0%
Cc1c(C)c2ccc(OC(C)C(=O)NC3CCN(Cc4ccccc4)CC3)cc2oc1=O (configuration not stated),-7,18%,-7,u,-14,x
CCCSc1nc2sc3c(c2c(=O)n1-c1ccccc1)CCC(C)C3 (configuration not stated),x,-11%,x,-15%,-7,-12%
CCCCCNC(=O)C(CCc1ccccc1)n1c(=O)c(-c2cc3ccccc3[nH]2)nc2ccccc21 (configuration not stated),17,u,35,u,0,33%
O=C(CCNC(=O)OCC1c2ccccc2-c2ccccc21)NOCc1ccccc1,12,3.3µM*,30,4.1µM*,19,-3%
CCN(CC)C(=O)CSc1nc2c(sc(=S)n2CC)c(=O)n1-c1ccccc1,-12,-18%,-11,-30%,-1,0%
CCS(=O)(=O)CCSc1nc(-c2ccc(Br)cc2)cc(-c2ccccc2)c1C#N,x,-15%,x,-14%,-17,-1%
C=CCn1c(SCC(=O)N2CCOCC2)nc2sc3c(c2c1=O)CCCC3,34,u,-77*,18µM*,12,-1%
COc1cc(CC2COC(=O)C2(O)Cc2ccc(O)c(OC)c2)ccc1O (configuration not stated),2,12µM*,40,9.2µM*,6,-1%
Cc1cc(N/N=C/c2ccccc2O)nc(-c2ccccc2O)n1,-131*,-26%,0,u,-1,0%
SMILES,DRD3 antagonist,DT40 TDP1 CPT,IL-1B inflam inh,DT40 TDP1 no CPT,D3 ag,ClpP mod
CSCCC(c1nnnn1C(C)(C)C)N1CCN(C/C=C/c2ccccc2)CC1 (configuration not stated),-82*,u,-9,u,-11,-1%
NC(=O)C1CCN(C2CC(=O)N(Cc3ccc(N4CCCC4=O)cc3)C2=O)CC1 (configuration not stated),-2,26µM*,4,u,0,-1%
COc1ccc(NCc2nnc(SCC(=O)NCc3ccco3)n2-c2ccccc2OC)cc1,-11,-12%,10,-18%,2,1%
COc1ccc(NCc2cc3ccc(OC)cc3n(CC(=O)Nc3cccc(OC)c3)c2=O)cc1,x,x,x,x,0,1%
COc1cc2c(cc1OC)C1Cc3ccc(OC)c(OC)c3CN1CC2 (configuration not stated),u,u,-1,7.3µM*,-14,2%
COc1ccc([C@H]2CN(c3ccc(OC)cc3)C(=O)[C@@H]2CC(=O)Nc2ccccc2)cc1,10,-17%,u,13µM*,2,1%
COc1ccc(C2C(=O)c3ccccc3C2=O)cc1,-7,-13%,4,-9%,-10,-2%
CCCc1c(C(=O)Nc2ccc(F)cc2C)cnn1-c1ccccc1,11,-28%,u,u,-16,-3%
O=C(Nc1ccc(Cl)cn1)C1CCN(c2ncnc3c2nc2n3CCCCC2)CC1,-10,u,-91*,16µM*,6,x
COc1cc(/C=C/[N+](=O)[O-])ccc1OC(=O)/C=C/c1ccc(F)cc1,-14,3.3µM*,u,2.3µM*,4,-4%
Cn1c(=O)c2c(nc(CN3CCN(c4ccc(F)cc4)CC3)n2Cc2ccccc2F)n(C)c1=O,-6,10µM*,2,8.2µM*,-6,-3%
COc1ccc(-c2noc(CN(C(=O)c3ccoc3C)C(C)C)n2)cc1,5,-26%,-11,u,8,x
CCOC(=O)C(=CNc1ccccc1Cl)C(=O)OCC,45,-18%,-27,u,2,-1%
COc1cccc(C(=O)NC2CC3CCC(C2)N3Cc2ccccc2)c1 (configuration not stated),-108*,-8%,-6,-1%,-3,-1%

# Compound activity (PubChem)
